Measurements published in article PMC10163288.
A selection follows. The hit rate among all sequences tested is not known here.

B1: il10ra_site1_normal_mot_HHH_b1_02397_af2_000000085_0001_39_57_H_._HHH_b1_03194_0001_0000100004_0000002_0 (protein)
chain: SSSSSSDVEELLERLEELLEEGNHEEAARLLQEALRHAFRNSDPELLKELHEFAKRLASSSSSSS
B2: il10ra_site1_sap_15_mot_HHH_b1_03531_000000273_0001_41_54_H_._HHH_b2_00993_0001_0000200012_0000001_0_0001_af2pred_0001 (protein)
chain: SSSSTEEEIRELLEEVEELIERGNNHEAAKLLKKLAELISELNNDELLKELRELAQLVIRVSSSS
B3: il10ra_site1_normal_mot_HHH_b1_06789_af2_000000041_0001_1_20_H_._HHH_b2_03029_0001_0000300011_0000002_0 (protein)
chain: SSSSSAEYLVRQALKAAKRLYEQGDPERAKEAIEIAENLARNANNPELEKLVEEFAEELENSSSS
B4: il10ra_site1_normal_mot_HHH_b2_00033_000000036_0001_41_54_H_._HHH_b1_00990_0001_0000100001_0000001_0 (protein)
chain: SSSDETEEASELAAEAIRLAIRLGDEEIFQELWELFKLVIREGDPEVTERLEELLEELRERSSSS
B5: il10ra_site1_sap_20_mot_HHH_b1_02766_af2_000000078_0001_42_56_H_._HHH_b2_04892_0001_0001000047_0000001_0_0001 (protein)
chain: SSSSDELSEEAMKLIERASELDQNGNPEEAKEVLERAEELAEEAGNRVLAWNIRFLLRRLSSSSS
B6: il10ra_site1_sap_22_mot_HHH_b2_03328_af2_000000127_0001_1_19_H_._HHH_b1_06177_0001_0000200023_0000001_0_0001 (protein)
chain: SSSSTQELYELLRRIVELDHKGNLEEAERLLEELEELARERNDPNIRMQVEFLEEIIRRNLSSSS
B7: il10ra_site1_normal_mot_HHH_b1_04514_000000156_0001_1_18_H_._HHH_b1_03241_0001_0000100007_0000001_0 (protein)
chain: SSSSYEEVKELIEEIIELAREGNPEEAEKVLRELERLAEELNNPAIRFVVRLLEEVIERQSSSSS
B8: il10ra_site1_sap_15_mot_HHH_b2_02354_af2_000000157_0001_40_56_H_._HHH_b1_07270_0001_0000500051_0000001_1_0001 (protein)
chain: SSSSSEQERAALRFAKWLIEIIEETGNPSARRSLEVMLWLLERINSEEAEELLKEAEELLSSSSS
B9: il10ra_site1_normal_mot_39ab2cb694c8b9c1dc7e65c0d672c93e_0001_000000036_0001_53_65_H_._HHH_b1_05574_0001_0000300023_0000001_0 (protein)
chain: SSSSSEEERIEELIEEAKELLERGNPEEALELVLEALRLAYQNRNAELLQELWRLAKEIASSSSS
B10: il10ra_site1_normal_mot_HHH_b2_05548_000000224_0001_41_54_H_._HHH_b1_07835_0001_0000100002_0000002_0_af2pred_0001 (protein)
chain: SSSSSDEEVEQLLEEAERLLKEGNPEEAAKVVAKAAELALELGNVELIKLVVELLRLIANSSSSS
B11: il10ra_site1_normal_mot_HHH_b1_00999_000000080_0001_41_55_H_._HHH_b1_01870_0001_0000600018_0000001_0 (protein)
chain: SSSSSSSEEEVEELLEEAKEIDDPREAARVLQEATHIALRNQNPELLRLVWEVVKRLGSSSSSSS
B12: il10ra_site1_normal_mot_HHH_b2_04945_000000076_0001_1_19_H_._HHH_b2_05056_0001_0000400022_0000001_0 (protein)
chain: SSSSTDELFEEVRRIIEEAVRLYREGNPEEARRLVEEALELAEENNNFALVFALEHLLRDLSSSS
B13: il10ra_site1_normal_mot_HHH_b2_07144_000000289_0001_1_18_H_._HHH_b2_04284_0001_0000200013_0000001_1 (protein)
chain: SSSSSENHRAYELSREAAELLRQGNEEEAREVLEEVKEIAEEANNPILEFAARAIEKAVNSSSSS
B14: il10ra_site1_normal_mot_HHH_b2_01032_000000296_0001_1_18_H_._HHH_b1_04384_af2_0001_0000600026_0000001_1 (protein)
chain: SSSSSDEEEELLELSRQAFELALRGNPEEAREVLEEAERLARELGDERLLRLVEELLQALSSSSS
B15: il10ra_site1_sap_16_mot_HHH_b2_00093_af2_000000025_0001_40_54_H_._HHH_b1_03751_0001_0001000047_0000001_0_0001_af2pred_0001 (protein)
chain: SSSSSEEERFYQLLLEALRLARRLNDEEVEEELRELLEEYKQKGDPRVEERIEELLKELRSSSSS
B16: il10ra_site1_sap_29_mot_HHH_b2_02354_af2_000000157_0001_40_56_H_._ems_3hM_2942_af2_0001_0000100002_0000002_1_0001_af2pred_0001 (protein)
chain: SSSSTAEEDVRLAIAAAELALKAGDPEKARRALEIAKLIARQGNNPELEEELEELEEEINSSSSS
B17: il10ra_site1_normal_mot_HHH_b2_00479_000000091_0001_1_12_H_._HHH_b2_03388_af2_0001_0000400024_0000002_0 (protein)
chain: SSSSTEENDEVYKLIREALELMARGNPEEARKVLEEAEEILEELNNRVLLFNVRFLLRELGSSSS
B18: il10ra_site1_normal_mot_HHH_b1_05056_000000217_0001_1_20_H_._HHH_b2_04661_af2_0001_0000500034_0000002_0 (protein)
chain: SSSSDEEELEELLEKLEELAEKGDRERFLELVLRLSELIFRLGDKEALQRLWELVREFLRRSSSS
B19: il10ra_site1_normal_mot_HHH_b2_02337_000000026_0001_38_52_H_._HHH_b2_04776_0001_0000200023_0000003_0 (protein)
chain: SSSSSSEEEEEIEELLEQLERAKSDEEISEVALRLVRLIWELNNQELLQRLWEIVKRLASSSSSS
B20: il10ra_site1_normal_mot_HHH_b2_04274_000000146_0001_1_19_H_._5a9ba470ffdefe7bbe7d066b6a6aec3b_0001_af2_0001_0000200013_0000001_1_af2pred_0001 (protein)
chain: NELVKAIRLLLQRFADDPEVLRVLRRILKLSLEDPEEAVELLLELAEKLGDPEVEELAREVERRR
B21: il10ra_site1_sap_16_mot_HHH_b2_08144_af2_000000046_0001_38_52_H_._HHH_b2_08331_0001_0000200020_0000002_0_0001 (protein)
chain: SSSSNAAEYLVRQALRAARLAKENNDPELVKRALEIAERIAENANDPELKELVEEVEEELESSSS
B22: il10ra_site1_normal_mot_HHH_b1_05326_000000242_0001_1_20_H_._HHH_b2_08124_0001_0000100011_0000002_0 (protein)
chain: SSSSSSDEFLRLLRRIFRLLLRGNPEEAQELLEELEELAEELNDPAARRAVEILKEAASSSSSSS
B23: il10ra_site1_normal_mot_HHH_b1_02809_af2_000000277_0001_40_57_H_._HHH_b2_07682_0001_0000300022_0000001_0_af2pred_0001 (protein)
chain: SSSSSRDEEAVRRALRLAKWLREAGDEEAVRKYLKAAKILAKRIGDPELEELVERVEEHLSSSSS
B24: il10ra_site1_normal_mot_HHH_b2_00273_000000062_0001_23_39_H_._HHH_b2_06821_0001_0000300032_0000001_0 (protein)
chain: SSSSEIEEFIEEVEERVRELVERGDTEEALQLLWEAAKLVAENNDEEALRILMELLRLVFRSSSS

Each binder was assayed against il10ra, Q13651 (assay: yeast display titration).
il10ra, Q13651, sequence (Q13651 whole entry): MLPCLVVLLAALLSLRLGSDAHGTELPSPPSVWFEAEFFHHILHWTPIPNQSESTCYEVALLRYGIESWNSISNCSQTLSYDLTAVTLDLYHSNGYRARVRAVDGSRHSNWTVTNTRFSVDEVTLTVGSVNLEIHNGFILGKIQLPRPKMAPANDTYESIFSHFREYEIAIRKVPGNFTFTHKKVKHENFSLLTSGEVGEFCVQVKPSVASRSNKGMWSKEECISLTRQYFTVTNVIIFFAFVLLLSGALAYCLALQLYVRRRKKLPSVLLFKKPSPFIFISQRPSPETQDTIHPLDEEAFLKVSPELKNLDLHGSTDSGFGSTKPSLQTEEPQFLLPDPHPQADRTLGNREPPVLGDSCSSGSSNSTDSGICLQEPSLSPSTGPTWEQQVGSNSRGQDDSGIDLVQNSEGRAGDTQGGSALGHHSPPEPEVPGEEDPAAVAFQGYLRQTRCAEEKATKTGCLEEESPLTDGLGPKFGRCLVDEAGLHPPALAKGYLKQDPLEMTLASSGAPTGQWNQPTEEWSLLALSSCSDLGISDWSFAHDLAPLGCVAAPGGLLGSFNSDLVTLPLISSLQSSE

Apparent Kd, inactive:
B1 no binding seen
B2 no binding seen
B3 no binding seen
B4 no binding seen
B5 no binding seen
B6 > 1.76 µM
B7 > 0.786 µM
B8 no binding seen
B9 no binding seen
B10 no binding seen
B11 no binding seen
B12 no binding seen
B13 no binding seen
B14 no binding seen
B15 no binding seen
B16 > 1.5 µM
B17 no binding seen
B18 no binding seen
B19 no binding seen
B20 no binding seen
B21 no binding seen
B22 no binding seen
B23 no binding seen
B24 no binding seen
